# Assay outcomes as filed in PubChem BioAssay.
# TDP1 block = blocks human tyrosyl-DNA phosphodiesterase 1. Q9NUW8. recombinant TDP1, AlphaScreen DNA substrate cleavage. Potency, µM (doses to about 130 µM), usual class: inhibitors. 350,000 tested, 0.28% active; also: nearly all actives have a fitted effect of over 40% in size
# Target sequence (Q9NUW8 whole entry, looked up): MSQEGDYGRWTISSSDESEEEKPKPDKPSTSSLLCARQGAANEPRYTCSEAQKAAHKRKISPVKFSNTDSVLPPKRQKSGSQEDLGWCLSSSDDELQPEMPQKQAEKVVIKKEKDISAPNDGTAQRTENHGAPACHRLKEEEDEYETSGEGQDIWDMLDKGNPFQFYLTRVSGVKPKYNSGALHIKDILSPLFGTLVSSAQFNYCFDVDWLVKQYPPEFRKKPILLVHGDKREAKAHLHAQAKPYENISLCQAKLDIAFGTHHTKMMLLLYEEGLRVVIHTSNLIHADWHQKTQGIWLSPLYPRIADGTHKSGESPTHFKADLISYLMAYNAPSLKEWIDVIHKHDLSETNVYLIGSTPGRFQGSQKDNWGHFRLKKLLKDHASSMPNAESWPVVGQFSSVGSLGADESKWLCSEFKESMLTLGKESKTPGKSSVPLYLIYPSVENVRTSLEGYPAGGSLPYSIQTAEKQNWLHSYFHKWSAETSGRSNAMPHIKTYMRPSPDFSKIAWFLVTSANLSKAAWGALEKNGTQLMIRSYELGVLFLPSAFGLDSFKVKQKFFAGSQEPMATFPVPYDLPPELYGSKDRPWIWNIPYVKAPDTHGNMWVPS
#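 Here, a 5' biotin and 3' phosphotyrosine-FITC DNA oligonucleotide reports Tdp1 activity: intact substrate bridges AlphaScreen beads, while cleavage leaves a 3' phosphate and drops signal. All incubations at room temperature.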
# DT40 TDP1 no CPT = qHTS for Inhibitors of human tyrosyl-DNA phosphodiesterase 1 (TDP1): qHTS in cells in absence of CPT | DT40 Tdp1-/- hTDP1 cells, no CPT, ATP luminescence, 48 h | Potency, µM (series often up to 46.2 µM), most hits filed as inhibitors | AID 686978, 2013 | 420,000 tested, 15% active; also: nearly all actives have a fitted effect of over 55% in size
#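 Cells were dispensed at 400 per well, compounds added by pin tool, plates incubated ≥48 hr at 37 °C, then CellTiter-Glo added for 30 min at room temperature before luminescence reading. Line: DT40 Tdp1-/- complemented with hTDP1; camptothecin omitted.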
# ClpP mod = qHTS Assay for Activators of ClpP; ATP-dependent Clp protease proteolytic subunit (Bacillus subtilis (strain 168)), P80244; purified B. subtilis ClpP, FRET peptide cleavage, 20 min; Potency, µM (top dose mostly 57.5 µM); 340,000 tested, 1.9% active; AID 651965, 2013; active = well fitted falling curve with a large enough effect; inconclusive = small, poorly fitted or top-dose-only effect; inactive = no such curve, though single readings can be large or run the other way; also: the source files actives as falling curves though it sought activators and does not explain the sign; nearly all actives have a fitted effect of over 65% in size
#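 Purified B. subtilis ClpP, 10 microg/mL final in Tris/HCl pH8 with KCl, BSA, glycerol and Tween-20, cleaved an Abz/nitrotyrosine-quenched decapeptide. Fluorescence (ex 320, em 430) was read at 0 and 20 min at room temperature. Delta was normalized to 5.8 microM ADEP and DMSO/no-enzyme controls.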
# TDP1 cell CPT = DT40-hTDP1 cell growth loss with CPT. chicken DT40 Tdp1-/-;hTDP1 cells + 20 nM CPT, ATP luminescence, 48 h. Potency, µM (titrated, usually from 46.2 µM), hits mostly inhibitors. 420,000 tested, 12% active; also: nearly all actives have a fitted effect of over 55% in size
#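 Cell growth measured by CellTiter-Glo luminescence after a minimum 48 h, 37 C compound exposure with 20 nM CPT in Tdp1-knockout DT40 cells stably expressing hTDP1, seeded 400/well; qHTS titration format.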
# Hits are given with their value; n = inactive; u = inconclusive; x = no result given; [ ] = dose if it differs, or a comment. Most compounds without a hit are left out; they make up all but 17% or so of the library. Unless noted, calls follow the shape of the dose curve; as a rule, active = well fitted curve in the direction sought with a large enough effect; inconclusive = small, poorly fitted or top-dose-only effect, or another doubt; inactive = no such curve, though single readings can be large; an effect the other way counts as inactive or inconclusive.
SMILES,TDP1 block,DT40 TDP1 no CPT,ClpP mod,TDP1 cell CPT
COc1ccc(C(CC(=O)Nc2cccc(C)c2C)N2Cc3ccccc3C2=O)cc1 (stereo not given),n,16.4µM,n,13µM
CC(=O)Nc1nonc1-c1nnc(SCc2ccccc2C)n1C,n,u,n,u
Cc1cc(NCc2ccccc2)nc(-c2ccccc2O)n1,n,u,u,u
Cc1cccc(OCC(=O)Nc2cc(-c3nc4cc(Cl)ccc4o3)ccc2C)c1,x,u,n,7.08µM
O=C(CNC(=O)c1ccc2c(c1)OCO2)N/N=C(Br)/C=C/c1ccccc1,n,7.31µM,n,2.59µM
CC(C)(C)c1ccc(OCCNCc2ccccc2)cc1,x,u,n,u
O=C(Nc1ccncc1)c1ccc2c(c1)OCCO2,n,u,n,u
O=C(N/N=C/c1ccc(Cl)cc1)c1sccc1OCc1ccc(F)cc1,n,1.3µM,n,1.2µM
CN(C)c1ccc(C=O)cc1[N+](=O)[O-],x,n,n,n
CCCCN(CC)CCNC(=O)c1cc2c(=O)n(C)c3ccccc3c2s1,x,23µM,x,u
O=C(c1ccco1)N1CCC2(CC1)CCN(C(c1ccccc1)c1ccccc1)CC2,x,21µM,x,u
CSCCC(NC(=O)c1ccc(Cl)cc1Cl)C(=O)N1CCN(C(=O)c2ccccc2)CC1 (stereo not given),x,n,n,u
CC(=O)c1ccc(OCC(=O)Nc2cccc(S(=O)(=O)N3CCCC3)c2)cc1,n,9.2µM,n,8.2µM
CN(C(=O)CSCC(=O)O)C1CCCCC1,n,n,u,n
C#CCNC(=O)C[C@@H]1C[C@@]2(C(=O)OCC)CCCC=C2N(CCCCCCCC)C1=O,x,13µM,n,16.4µM
COc1ccccc1C(=O)NCc1ccco1,n,n,n,n
Cc1ccc(C(=O)NCCNC(=O)c2ccccn2)cc1,x,n,x,n
CCN(C(=O)c1nn(-c2ccc(OC)cc2)c(=O)c2c1c1ccccc1n2C)c1ccc(OC)cc1,n,n,x,n
Cc1ccc(C(=O)Oc2ccc(Cl)c3cccnc23)cc1[N+](=O)[O-],n,20.6µM,n,u
Cc1ccccc1CN1CCC(CNC(=O)C2CCCN(c3ncnc4c3nc3n4CCCCC3)C2)CC1 (stereo not given),n,u,n,u
O=C(NC1CCN(Cc2ccc(Cl)cc2)CC1)c1cn(-c2ccccc2)nc1-c1cccnc1,n,u,n,16µM
COc1ccccc1N(CC(=O)N(C)Cc1ccccc1)S(=O)(=O)c1cccs1,n,n,n,n
O=C(NCc1nc2ccccc2[nH]1)c1cccs1,n,n,n,n
COc1ccccc1CN(C)C(=O)CN1CCN(C(=O)c2cccs2)CC1,n,u,n,u
Cc1ccc(C(=O)CCNc2ccc(F)c(Cl)c2)o1,n,16µM,n,16µM
SMILES,TDP1 block,DT40 TDP1 no CPT,ClpP mod,TDP1 cell CPT
Cc1ccc(C2=CC(=O)C[C@H](c3ccc(Cl)cc3)C2)cc1,n,u,n,23.1µM
CCOc1ccc(C(=O)N2CCc3cc(OC)c(OC)cc3C2)cc1OCC,n,29.1µM,n,u
O=C(CC1CCCC1)Nc1cc(S(=O)(=O)N2CCOCC2)ccc1O,n,u,n,8.2µM
O=C(N1CCc2ccc(S(=O)(=O)N3CCN(S(=O)(=O)c4ccc5c(c4)OCCO5)CC3)cc2C1)C(F)(F)F,n,x,x,x
CCCNC(=O)c1ccc(N2CCC3(CC2)CC(c2ccccc2)=NO3)c(NC(=O)c2ccccc2)c1,x,15µM,u,5.8µM
COCC(=O)Nc1cc(C(=O)N2CCc3c(Cl)cccc3C2)c2c(c1)nc(-c1ccncc1)n2C,x,n,x,n
C=CCn1c(C)cc(C(=O)COC(=O)CCc2cc(OC)c(OC)c(OC)c2)c1C,n,n,n,n
CCNCc1ccc(OCc2ccccc2F)c(OC)c1,n,u,n,n
Cc1nc(SCC(=O)OC(C)(C)C)c2c3c(sc2n1)CCCC3,n[12.3 µM],u,n,n
CCc1cccc(C)c1NC(=S)N(CCN(C)C)C(C)c1cccnc1 (stereo not given),n,n,n,n
CC(C)(C)c1cc(C(=S)N2CCN(CCO)CC2)cc(C(C)(C)C)c1O,n,u,n,u
CC1CC(C)(C)NC(=S)N1CCC(=O)N1CCc2ccccc21 (stereo not given),n,u,n,u
Cc1nnc2n(Cc3ccccc3)c(=O)c3c4c(sc3n12)CN(Cc1ccccc1)CC4,n,x,x,x
CCN1CCN(S(=O)(=O)c2ccc(OC)c(NC(=O)c3ccccc3)c2)CC1,n,n,n,n
COc1ccc(N(Cc2cc3cc(OC)ccc3[nH]c2=O)C(=O)C2CCCO2)cc1 (stereo not given),n,n,18µM,n
O=S(=O)(c1ccccc1)N1CCC[C@@]2(CCN(c3ccncc3)C2)C1,x,18µM,x,u
CCCCCCCCCCCCC/C=C\[C@@H](O)[C@H](CO)NC(C)=O,n,u,x,n
O=C1N(c2ccccc2)C[C@@H]2C[C@@H](c3cc4ccccc4o3)N3CCC[C@@]123,n,23.1µM,x,n
N#Cc1c(N)c(C#N)c(-c2ccc3c(c2)OCO3)c2c1CCCC2,n,n,32µM,n
CN(Cc1ccccc1F)C(=O)COc1ccc(C(=O)c2ccccc2)cc1,x,20.6µM,x,23.1µM
Cc1ccc(C)c(S(=O)(=O)NCc2ccc(C(=O)N3CCCCCC3)cc2)c1,n,23.1µM,n,u
Cc1ccc(NC(=O)c2cc(S(=O)(=O)N3CCc4ccccc43)cn2C)c(Cl)c1,n,11.6µM,u,u
CCCc1nc2c3ccccc3ccn2c1Cc1cccc(F)c1,x,u,n,u
CCOc1ccccc1CNC(=O)c1nn(C)c2c1CS(=O)(=O)c1ccccc1-2,n,u,n,18µM
CCOC(=O)N1CCN(C(=O)C[C@@H]2C[C@@]3(C(=O)OCC)CCC=C3N(Cc3ccc4c(c3)OCO4)C2=O)CC1,x,u,n,n
SMILES,TDP1 block,DT40 TDP1 no CPT,ClpP mod,TDP1 cell CPT
CC(=O)Oc1ccc(C2(c3ccc(OC(C)=O)cc3)Oc3ccccc3NC2=O)cc1,x,19µM,x,u
Cc1ccc(C)c(NC(=O)C(C)n2c(=O)cc(C(F)(F)F)c3c(C)nn(C)c32)c1 (stereo not given),n,n,n,n
CC(C)C(N)c1csc(NC(=O)Nc2cccc(C(F)(F)F)c2)n1 (stereo not given),x,14.6µM,n,14.6µM
CCOc1ccc(S(=O)(=O)N(C)CC(=O)NCc2ccccn2)cc1Cl,n,n,n,n
Cc1cc(NS(=O)(=O)c2ccc(NC(=O)c3cc4ccccc4o3)cc2)nc(C)n1,n,n,n,n
COc1ccc(OC)c(-n2c(C)ccc2-c2ccc(S(C)(=O)=O)cc2)c1,n,u,28.2µM,18.4µM
CC(O)(c1ccc(F)c(F)c1)c1nc(-c2ccoc2)cs1 (stereo not given),x,u,n,u
CCOC(=O)[C@H]1[C@H]2COc3ccc(C)cc3[C@@H]2N2C(=O)c3ccc(C)cc3NC(=O)[C@@]12C,n,u,n,23µM
O=C(CCn1c(=O)oc2ccccc21)Nc1ccccc1,n,n,n,n
